Screens from PubChem BioAssay.
Sampled rows, rich in hits. Any-hit rate of the full collection: about 1.1%.
AGP1 TOR yeast – yeast TOR pathway AGP1-GFP modulation; S. cerevisiae AGP1-GFP multiplex flow cytometry, 3 h; GFP as percent of DMSO wells; GFP response vs DMSO, % at 10 µM; actives 0.02% (n = 320,000); AID 2066;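 active = GFP response relative to DMSO above a set limit, near screen average plus 3 SD, cut at about 150% in these data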;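 note: median GFP channel fluorescence of the gated AGP1 strain per well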
RPL19A TOR yeast – modulators of TOR pathway RPL19A-GFP in S. cerevisiae | S. cerevisiae RPL19A-GFP strain, flow cytometry, 3 h; active compounds read low | percent response vs DMSO, % at 10 µM | actives 0.3% (n = 330,000);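 active = percent response vs DMSO below 50%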;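 note: median channel GFP fluorescence of the barcoded RPL19A-GFP strain; ratio of sample median GFP to plate DMSO average so 100% = DMSO; lower means less RPL19A-GFP as with rapamycin TOR inhibition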
CIT2 TOR yeast – yeast TOR pathway CIT2-GFP modulation. S. cerevisiae CIT2-GFP strain, flow cytometry, 3 h; 100 means same as DMSO wells. AID 2029. actives 0.065% (n = 320,000). GFP response vs DMSO, % at 10 µM;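 active = GFP response relative to DMSO above a set limit, near the screen mean plus 3 SD, cut at about 150% in these data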;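 note: ratio of well median GFP fluorescence to mean of DMSO wells on the plate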
LAP4 TOR yeast – modulators of TOR pathway LAP4-GFP in S. cerevisiae | S. cerevisiae LAP4-GFP multiplex, flow cytometry GFP, 3 h; median GFP as percent of DMSO wells | GFP response vs DMSO, % at 10 µM | actives 0.34% (n = 320,000);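 active = GFP response vs DMSO above a set limit, about the screen mean plus 3 SD, cut at about 150% in these data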
MEP2 TOR yeast – alters MEP2-GFP fluorescence in TOR pathway yeast screen | actives 0.51% (n = 330,000) | S. cerevisiae MEP2-GFP strain, flow cytometry GFP, 3 h; 100% = DMSO control level | AID 2016 | GFP response vs DMSO, % at 10 µM;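 active = GFP response versus DMSO above a set limit, roughly screen mean plus 3 SD, cut at about 180% in these data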;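 note: median GFP fluorescence of the barcode-gated MEP2-GFP cells per well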
VLA-4 inh – inhibition in a human VLA-4 binding assay | P13612 | actives 0.2% (n = 330,000) | AID 2557 | inhibition, % (about 7 µM as worked out from the volumes in the protocol) | VLA-4 expressing cells, ligand binding flow cytometry; in the data active = inhibition above about 50%
Target sequence (P13612 whole entry, looked up): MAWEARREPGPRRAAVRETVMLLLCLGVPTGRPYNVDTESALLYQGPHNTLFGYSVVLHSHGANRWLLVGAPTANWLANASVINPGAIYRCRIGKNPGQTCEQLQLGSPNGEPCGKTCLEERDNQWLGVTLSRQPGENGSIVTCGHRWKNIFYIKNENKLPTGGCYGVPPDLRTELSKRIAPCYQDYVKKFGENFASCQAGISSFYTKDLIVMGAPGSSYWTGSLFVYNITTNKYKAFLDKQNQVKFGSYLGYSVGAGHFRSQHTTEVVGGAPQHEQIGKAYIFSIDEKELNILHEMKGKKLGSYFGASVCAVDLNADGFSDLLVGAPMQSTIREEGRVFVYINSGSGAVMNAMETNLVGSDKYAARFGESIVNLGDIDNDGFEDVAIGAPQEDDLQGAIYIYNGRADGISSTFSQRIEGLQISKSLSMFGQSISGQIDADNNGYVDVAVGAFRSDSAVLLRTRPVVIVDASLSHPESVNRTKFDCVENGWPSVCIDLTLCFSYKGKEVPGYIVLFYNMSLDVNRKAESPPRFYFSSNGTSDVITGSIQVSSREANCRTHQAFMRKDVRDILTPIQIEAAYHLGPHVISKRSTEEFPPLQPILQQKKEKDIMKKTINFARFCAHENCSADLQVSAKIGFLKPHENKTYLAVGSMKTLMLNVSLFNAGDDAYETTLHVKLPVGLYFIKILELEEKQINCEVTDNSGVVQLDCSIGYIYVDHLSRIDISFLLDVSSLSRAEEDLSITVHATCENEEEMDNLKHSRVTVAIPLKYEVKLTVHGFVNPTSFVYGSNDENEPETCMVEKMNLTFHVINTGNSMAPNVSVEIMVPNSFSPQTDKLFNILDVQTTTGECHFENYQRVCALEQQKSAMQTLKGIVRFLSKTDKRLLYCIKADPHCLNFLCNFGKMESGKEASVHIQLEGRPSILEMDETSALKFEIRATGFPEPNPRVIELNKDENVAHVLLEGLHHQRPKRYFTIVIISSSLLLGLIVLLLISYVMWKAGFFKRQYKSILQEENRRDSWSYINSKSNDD
LAP4-GFP pick2 – reconfirmed LAP4-GFP TOR pathway modulator in yeast. shares compounds with LAP4 TOR yeast. S. cerevisiae LAP4-GFP strain, flow cytometry GFP, 3 h. GFP response vs DMSO, % at 10 µM. actives 20% (n = 590). AID 2621;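 active = GFP signal as percent of the solvent control above about 150%, meaning raised reporter expression, limit read from the data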;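 note: ratio of well median GFP fluorescence to plate DMSO mean so 100% = DMSO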
MEP2 cherry2 – reconfirmed MEP2-GFP TOR pathway modulator in yeast; shares compounds with LAP4 TOR yeast; S. cerevisiae MEP2-GFP strain, flow cytometry GFP, 3 h; GFP response vs DMSO, % at 10 µM; actives 10% (n = 590); AID 2622;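 active = GFP signal above 150% of the solvent control wells, that is a rise of more than half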;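 note: median channel GFP fluorescence of all gated yeast cells per well; ratio of median GFP to plate DMSO average so 100% = DMSO level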
RPL19A-GFP pick2 – reconfirmed modulator of RPL19A-GFP TOR reporter in yeast; GFP response vs DMSO, % at 10 µM; actives 3% (n = 590); shares compounds with LAP4 TOR yeast; AID 2623; S. cerevisiae RPL19A-GFP strain, flow cytometry GFP, 3 h; active compounds read low; 100% means same as DMSO wells;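 active = under 65% GFP response relative to DMSO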;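 note: median GFP channel fluorescence per well over the all cells gate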
CIT2-GFP pick2 – second confirmation of modulators of TOR reporter CIT2-GFP in yeast; shares compounds with LAP4 TOR yeast; S. cerevisiae CIT2-GFP strain, flow cytometry GFP, 3 h; DMSO control wells read 100%; GFP response vs DMSO, % at 10 µM; actives 8% (n = 590); AID 2624;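 active = GFP response vs DMSO above about 150%, limit read from the data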;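 note: median green fluorescence per well over all gated yeast cells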
AGP1-GFP pick2 – second confirmation of modulators of TOR reporter AGP1-GFP in yeast; percent response vs DMSO, % at 10 µM; AID 2643; S. cerevisiae AGP1-GFP strain, flow cytometry GFP, 3 h; shares compounds with LAP4 TOR yeast; 590 tested, under 10 active;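 active = over 150 percent of DMSO response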;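 note: median GFP channel fluorescence over all cells without mother daughter split; sample median GFP divided by mean DMSO control so 100% equals DMSO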
Yeast autofluor – counter-screen for compound autofluorescence in yeast s288c cells; shares compounds with LAP4 TOR yeast; S. cerevisiae s288c, 520 nm autofluorescence, flow cytometry, 3 h; active compounds read high; zero means same as solvent-only cells; fluorescence change (kMESF span) at 33 µM; 610 tested, under 10 active;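 active = fluorescence span over the dose series, or activity score, above about 33, limit read from the data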
s288c autofl DR – yeast s288c autofluorescence artifact in dose response | AID 488829 | shares compounds with LAP4 TOR yeast | fluorescence change (span) at 33 µM | S. cerevisiae s288c parental, compound autofluorescence, flow cytometry, 3 h | 110 tested, under 10 active;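 active = fluorescence change span, or the activity score built from it, above 25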
TORC1 bypass gr – wildtype yeast growth loss with TORC1 bypass cells unaffected; shares compounds with LAP4 TOR yeast; S. cerevisiae BY4741 spot growth rating, 48-72 h; active compounds read low; growth rating (0-3) at 30 µM; 120 tested, under 10 active;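 active = growth rating at most 1 for wild type yeast while the TORC1 bypass strain still grows fully, rated 3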
* = called active by the depositor; i = inactive; ? = inconclusive; . = no result given.

SMILES	AGP1 TOR yeast	RPL19A TOR yeast	CIT2 TOR yeast	LAP4 TOR yeast	MEP2 TOR yeast	VLA-4 inh	Yeast autofluor	others
O=C(Nc1cccnc1)c1ccc(-c2cc(Cl)ccc2Cl)o1	87	99	100	106	115	-4	.
CCOC(=O)c1ccc(NC(=O)c2nc[nH]c2C(=O)N[C@@H](C)C(=O)OC(C)(C)C)cc1	83	99	87	133	97	-14	.
CC(Cc1ccco1)NC(=O)c1cccc(S(=O)(=O)N(C)C)c1 (stereo not drawn)	100	108	111	95	107	2	.
COC(=O)CCN(C(=O)C1C2CC3CC(C2)CC1C3)c1ccccn1 (stereo not drawn)	107	95	96	154*	93	-12	.	LAP4-GFP pick2=111;MEP2 cherry2=126;RPL19A-GFP pick2=101;CIT2-GFP pick2=122;AGP1-GFP pick2=102
Cc1ccnc2c1ccc1c(C)ccnc12	90	94	85	166*	101	6	.	LAP4-GFP pick2=99;MEP2 cherry2=110;RPL19A-GFP pick2=97;CIT2-GFP pick2=96;AGP1-GFP pick2=97
Cc1ccc(C(c2cc(Cl)c3cccnc3c2O)N2CCN(C)CC2)cc1 (stereo not drawn)	67	75	88	227*	100	-1	5.3	s288c autofl DR=2.8;TORC1 bypass gr=3
O=C(O)CCCc1ccc2c(c1)CCc1ccccc1-2	72	87	59	173*	87	16	.	LAP4-GFP pick2=109;MEP2 cherry2=96;RPL19A-GFP pick2=91;CIT2-GFP pick2=97;AGP1-GFP pick2=88
O=C(OCC(=O)N1CCN(C(=O)c2ccco2)CC1)c1cc(-c2cccc(Br)c2)nc2ccccc12	126	66	121	162*	125	-3	0.1	s288c autofl DR=0.08;TORC1 bypass gr=3
COc1ccccc1NC1=C(Cl)C(=O)N(c2ccccc2)C1=O	105	104	106	101	114	.	-0.21
O=C1CC(c2ccccc2)=NN1c1nc(-c2ccccc2)cs1	40	63	62	79	100	-1	2.2	LAP4-GFP pick2=149;MEP2 cherry2=213*;RPL19A-GFP pick2=81;CIT2-GFP pick2=145;AGP1-GFP pick2=77
CC(C)(C)c1ccc(S(=O)(=O)NCc2ccc(C(=O)NCC3CCCO3)cc2)cc1 (stereo not drawn)	96	106	.	75	90	11	.
O=S(=O)(c1ccccc1)N1CCN(c2cc(-c3ccccc3)nc3ncnn23)CC1	103	101	100	107	106	-11	.
CC1CCCN(C(=O)C2CC(=O)N(c3ccc(Cl)cc3)C2)C1 (stereo not drawn)	91	101	91	110	106	0	.
O=C(N/N=C/c1ccc(OC(=O)c2ccco2)cc1)c1ccc[n+]([O-])c1	98	96	97	108	96	5	.
O=C1Nc2ccccc2/C1=C/C(=O)c1cccs1	?	54	?	129	162	12	.
O=C(CC(=O)c1ccccc1)Nc1ccc(Cl)cc1	106	114	103	127	122	-1	.	LAP4-GFP pick2=100;MEP2 cherry2=103;RPL19A-GFP pick2=103;CIT2-GFP pick2=92;AGP1-GFP pick2=98
CC(=O)COc1ccc2c(C)c(C)c(=O)oc2c1	97	.	98	99	98	0	.
CC1CCCCN1CCCNC(=O)CCCN1C(=O)c2cccnc2Sc2ccccc21 (stereo not drawn)	105	103	107	106	110	2	.
COc1ccc(CCn2c(=N)c(C(=O)NCC3CCCO3)cc3c(=O)n4cccc(C)c4nc32)cc1 (stereo not drawn)	101	98	100	93	104	-88	.
CN1CCN(C(c2ccc(C(F)(F)F)cc2)c2ccc3cccnc3c2O)CC1 (stereo not drawn)	70	94	82	322*	100	8	1.3	s288c autofl DR=0.24;TORC1 bypass gr=3
CCCC(=O)Nc1c(-c2cccc(OC)c2)c(=O)c2ccccc2n1C	109	105	113	114	113	-1	.
Oc1c(CN2CCN(c3ccccc3)CC2)cc(Br)c2cccnc12	91	100	101	224*	116	-5	2.5
COCc1nc(-c2cc(OC)c(OC)c(OC)c2)no1	23	25*	99	109	793*	19	.	LAP4-GFP pick2=104;MEP2 cherry2=105;RPL19A-GFP pick2=101;CIT2-GFP pick2=98;AGP1-GFP pick2=100
CCCc1cc(=O)oc2cc(C)cc(OCC(=O)NCCCN3CCOCC3)c12	102	101	106	102	110	16	.
CC1=NN(c2ccccc2)C(=O)C1C(c1ccccc1[N+](=O)[O-])C(C#N)C#N (stereo not drawn)	.	.	.	.	.	.	.	s288c autofl DR=0.42;TORC1 bypass gr=3
CC(=O)Oc1ccc2c(=O)oc(-c3ccccc3C)nc2c1	81	101	96	88	104	-7	.
Cc1ccc(O)c(C(=O)CC(=O)c2ccc(C(C)(C)C)cc2)c1	98	105	99	93	107	-16	.
COCCN1C(=O)/C(=C/c2ccc(N3CCCC3)cc2C)SC1=S	106	120	190*	129	186*	i	1.9
